# Inconclusive results are not listed. A call without a number means that no potency is given here. Activity calls are given as the source filed them. Calls come from the whole dose curve; as a rule, active = well fitted inhibition curve with a large enough effect; inconclusive = small, poorly fitted or top-dose-only effect; inactive = no such curve, though single readings can be large or run the other way.
# Assay: P-glycoprotein substrates identified in KB-3-1 adenocarcinoma cell line, qHTS therapeutic library screen (AID 1346986); note: nearly all actives have a fitted effect of over 60% in size;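 note: potency is for cytotoxicity meaning loss of cell viability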
# Conditions: KB-3-1 parental cells viability, CellTiter-Glo, 72 h; series mostly up to 44.5 µM
# Method: The ATP-binding cassette transporters P-glycoprotein (P-gp) is known to limit brain penetration of many chemotherapy drugs. […] We used the CellTiter-Glo viability assay to test library compounds against the parental KB-3-1 human cervical adenocarcinoma cell line and the colchicine-selected sub-line KB-8-5-11 that over-expresses P-gp. KB-8-5-11 cells were also tested in the presence of a P-gp inhibitor (tariquidar) to assess reversability of transporter-mediated resistance. Of the tested compounds, a total of 90 P-gp substrates were identified including 55 newly identified P-gp substrates. Substrates were confirmed using an orthogonal killing assay against HEK-293 cells transfected with P-gp. As exemplars, we confirmed that AT7159 (cyclin-dependent kinase inhibitor); AT9283, (Janus kinase 2/3 inhibitor); ispinesib (kinesin spindle protein inhibitor); gedatolisib (PKI-587, phosphoinositide 3-kinase/mammalian target of rampamycin inhibitor); GSK-690693 (AKT inhibitor); and KW-2478 (heat shock protein 90 inhibitor) were substrates , and direct ATPase stimulation was assessed. ABCG2 was also found to confer high levels of resistance to AT9283, GSK-690693 and gedatolisib, while ispinesib, AT7519 and KW-2478 were weaker substrates.
# The HeLa derivative cell line, KB-3-1, and its colchicine-selected, P-gp-overexpressing subline, KB-8-5-11 were maintained in DMEM with 10% FCS and Pen/Strep with glutamine at 37 degree C in 5% CO2. For KB-8-5-11 cells, colchicine was added to the medium at a concentration of 100 ng/mL. HEK-293 cells transfected with empty vector (pcDNA) or vector containing human ABCB1 (MDR-19) or ABCG2 (R-5) have been described previously (Robey, Lin, Qiu, Chan & Bates, 2011) and were maintained in EMEM supplemented with 10% FCS, Pen/Strep and glutamine with 2 mg/ml G418 to select for the expression of the transporter. Cultures were confirmed to be free of mycoplasma infection using the MycoAlert Mycoplasma Detection Kit (Lonza, Walkersville, MD). For the screen, assay medium was identical to culture medium except for KB-8-5-11 where colchicine was excluded from the medium.
# All cell lines were plated into 1536-well plates at 500 cells/well in 5 uL media. Compounds were then pinned in dose-response using a 1536-head pin tool (Kalypsis, San Diego, CA) and plates were incubated at 37 degree C in 5% CO2 for an additional 72 h. CellTiter-Glo reagent (Promega) was dispensed into the wells, incubated for 5 min and luminescence was read on a ViewLux instrument (Perkin-Elmer). Cytotoxic compounds were defined as those that yielded a curve class of -1.1, -1.2, -2.1, -2.2, -2.3, or -2.4, a maximum response of >50% and an AC50 of < 10 uM. Cherry-picked hits from screening analysis were tested with both the KB pair of cell lines, and the pcDNA (empty vector control) and MDR-19 (P-gp overexpressing) pair were tested, in the absence and presence of tariquidar.
# Potency is the fitted concentration of half-maximal effect.
SMILES,outcome,Potency
C[C@@H]1O[C@@H](O[C@H]2CC[C@@]3(C)C(CC[C@]4(C)C3CC=C3[C@@H]5CC(C)(C)CC[C@]5(C(=O)O[C@@H]5O[C@H](CO)[C@@H](O)[C@H](O)[C@H]5O)CC[C@]34C)[C@]2(C)CO)[C@H](O)[C@H](O[C@@H]2O[C@H](CO)[C@@H](O)[C@H](O)[C@H]2O)[C@H]1O (stereo not given in full),inactive [at 9.29 µM],–
CC(C)C[C@H](CO)Nc1nc(S[C@@H](C)c2ccccc2)nc2nc(N)sc12,–,inactive
O=C(O)c1cc(N(Cc2ccc(C3CCCCC3)cc2)C(=O)c2ccc(Oc3ccccc3)cc2)ccc1O,–,inactive
Nc1nc2c(nc(Br)n2[C@@H]2O[C@@H]3COP(=O)(O)O[C@H]3[C@H]2O)c(=O)[nH]1,–,inactive
CC(CCC1(O)OC2CC3C4CC=C5C[C@@H](O[C@@H]6O[C@H](CO)[C@@H](O[C@@H]7O[C@@H](C)[C@H](O)[C@@H](O)[C@H]7O)[C@H](O)[C@H]6O[C@@H]6O[C@@H](C)[C@H](O)[C@@H](O)[C@H]6O)CC[C@]5(C)C4CC[C@]3(C)[C@@]2(O)[C@@H]1C)CO[C@@H]1O[C@H](CO)[C@@H](O)[C@H](O)[C@H]1O (stereo not given in full),inactive [at 9.29 µM],–
C=C1C(=O)O[C@@H]2C[C@H](C)[C@@H]3CC(=O)[C@H](O)[C@@]3(C)C[C@H]12,–,inactive
CC(=O)O[C@@H]1C2=C(O)C(=O)[C@](C)(OC(C)=O)C(=O)C2=CO[C@@]12O[C@@H](C)CC[C@H]2OC(C)=O,–,inactive
COc1cc(OC)c2c(=O)[nH]c(-c3cc(C)c(OCCO)c(C)c3)nc2c1,–,inactive
C=CC(=O)Nc1cccc(Nc2nc(Nc3ccc(NC4CN(CCF)C4)cc3OC)ncc2C(F)(F)F)c1,–,10.3 µM (active)
C=C(C)C(=O)O[C@H]1[C@H]2C(=C)C(=O)O[C@@H]2/C=C(\CO)CC/C=C(/C=O)[C@@H]1O,–,inactive
CC1(C)CC[C@]23CO[C@@]4(CCC5[C@@]6(C)CC[C@H](O[C@@H]7OC[C@H](O[C@@H]8O[C@H](CO)[C@@H](O)[C@H](O)[C@H]8O[C@@H]8OC[C@@H](O)[C@H](O)[C@H]8O)[C@H](O)[C@H]7O)[C@@](C)(CO)C6CC[C@@]5(C)[C@]4(C)CC2=O)[C@@H]3C1 (stereo not given in full),inactive [at 9.29 µM],–
C#Cc1cccc(Nc2nc3cc(C(=O)O)ccc3c3cncnc23)c1,–,5.8 µM (active)
C=C1CC[C@@H](O)[C@]2(C)CC[C@H]3C(=C)C(=O)O[C@@H]3[C@@H]12,–,inactive
CC(=O)O[C@@H]1CC2C(C)(C)C(=O)C=C[C@]2(C)C2CC[C@@]3(C)[C@H](c4ccoc4)OC(=O)[C@H]4O[C@]43[C@@]21C (stereo not given in full),–,inactive
COc1cc(O)c2c(c1)/C=C/C[C@H](O)[C@H](O)C(=O)/C=C\C[C@H](C)OC2=O,–,6.51 µM (active)
Cn1ncc(Cl)c1-c1cc(C(=O)N[C@H](CN)Cc2ccc(F)c(F)c2)oc1Cl,–,11.6 µM (active)
CN1CCc2cc3c(cc2C(=O)Cc2cc4c(cc2C1)OCO4)OCO3,–,inactive
Nc1nc(Nc2ccc3c(c2)CCC(N2CCCC2)CC3)nn1-c1cc2c(nn1)-c1ccccc1CCC2 (stereo not given),–,11.6 µM (active)
C=C1C(OC2OC(CO)C(O)C(O)C2O)CC2C(C)(C)C(O)CCC2(C)C1CC/C(C)=C\COC(=O)CC(=O)O (stereo not given),–,inactive
COc1cccc(CN(C(=O)CC(C)(C)C)[C@H]2C[C@H](C(=O)N3CCNCC3)N(Cc3ccc4c(c3)OCO4)C2)c1,–,inactive

SMILES,outcome,Potency
CC1(C)CC[C@]2(C(=O)O[C@@H]3O[C@H](CO)[C@@H](O)[C@H](O)[C@H]3O)CC[C@]3(C)C(=CCC4[C@@]5(C)CC[C@H](O[C@@H]6O[C@H](C(=O)O)[C@H](O)[C@H](O)[C@H]6O)C(C)(C)C5CC[C@]43C)[C@@H]2C1 (stereo not given in full),–,inactive
CC1(C)CCCC2(C)C1C(OC(=O)/C=C/C=C/C=O)C=C1COC(=O)C12O (stereo not given),–,inactive
COc1ccc(-c2ccc3c(N4CCOCC4C)nc(N4CCOCC4C)nc3n2)cc1CO (stereo not given),–,0.0731 µM (active)
C=C[C@]1(C)C[C@H](O)[C@H]2C(=C)C(=O)O[C@@H]2[C@H]1C(=C)CO,–,inactive
CC(=O)OCC(=O)[C@@]12O[C@@H]1C[C@H]1[C@@H]3CC=C4C[C@@H](O)CC[C@]4(C)[C@H]3CC[C@@]12C,–,inactive
C=C1C(=O)O[C@@H]2C[C@]3(C)[C@@H](CCC(C)O)[C@@H]3C[C@H]12 (stereo not given in full),–,inactive
C=C1C(=O)O[C@@H]2/C=C(\CO)CC/C=C(/C=O)C[C@H](O)[C@@H]12,–,inactive
COc1cc(F)c(C(C)C)cc1-c1ccc(C(F)(F)F)cc1CN1C(=O)OC(c2cc(C(F)(F)F)cc(C(F)(F)F)c2)C1C (stereo not given),–,inactive
C=CC(=O)N1CC(N2CCN(C(=O)CNc3cc(C4CC4)c(Cl)cc3O)CC2)C1,–,inactive
Cc1cccc(N2CCN(C(=O)c3cc(S(=O)(=O)N(C)C)ccc3N3CCCC3)CC2)c1C,–,inactive
C=C(COC(=O)C(O)C(O)CN)C12OC1C1(C)C(=CC2=O)C(O)C(O)CC1C (stereo not given),–,inactive
CC#CCn1c(N2CCCC(N)C2)nc2c1c(=O)n(Cc1nc(C)c3ccccc3n1)c(=O)n2C (stereo not given),–,inactive
Cc1cc2c(F)c(Oc3ncnn4cc(OCC(C)OC(=O)C(C)N)c(C)c34)ccc2[nH]1 (stereo not given),–,16.4 µM (active)
COc1ccc(CN2CCN(CCCSc3cc(C(C)(C)C)c(O)c(C(C)(C)C)c3)CC2)c(OC)c1OC,inactive [at 9.29 µM],–
CN(C)c1ccc(NC(=O)NS(=O)(=O)c2ccc(Cl)cc2)cc1,–,inactive
Nc1nc(OCc2cc(Br)cs2)c2[nH]cnc2n1,–,inactive
Cn1sc(=O)n(Cc2ccccc2)c1=O,–,7.31 µM (active)
C=CC(=O)N1CCC(Oc2cc3c(Nc4ccc(Cl)c(Cl)c4F)ncnc3cc2OC)CC1,–,13 µM (active)
CO[C@H]1O[C@@H]2O[C@@]3(C)CCC4[C@H](C)CCC([C@H]1C)[C@]42OO3 (stereo not given in full),–,inactive
C1=C/COCc2cc(ccc2OCCN2CCCC2)Nc2nccc(n2)-c2cccc(c2)COC/1,–,4.61 µM (active)
